The record followed here is PubChem BioAssay AID1347076 (National Center for Advancing Translational Sciences (NCATS), 2019).

Among all 400,000 compounds or so, about 13,000 (3.2%) were called active. Not shown: some 18% with an inconclusive outcome. The sample holds actives, similar compounds and a random draw of the others, so the mix is not that of the screen. Values without a mark were called inactive. Calls follow the shape of the dose curve; as a rule, active = well fitted cell-killing curve with a large enough effect; inconclusive = small, poorly fitted or top-dose-only effect, or effect the other way; inactive = flat fitted curve, though single readings scatter.
% is scaled to controls: 0 for no effect and ±100 for the full control effect; potency is read from the fitted curve at half-maximal effect.

The assay in a line: qHTS assay for MDR1-selective chemotherapeutics: Primary screen using the drug-selected MDR subline cells KB-V1. Also: nearly all actives have a fitted effect of over 60% in size. To be noted: KB-V1 MDR cells viability, CellTiter-Glo, 72 h; series mostly up to 46.1 µM; activity change, negative = cytotoxicity: at the top concentration. In outline: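 Following 72 h at 37 degrees C with compound, KB-V1 cell viability was read by CellTiter-Glo luminescence, medium being phenol-red-free DMEM plus 10% FBS; concentration-response parameters came from normalized, curve-fitted qHTS data.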
For orientation: Quantitative high-throughput screening tests each substance at several concentrations.
Consider `CN(C)C(=O)COC(=O)c1cccc(S(=O)(=O)N2CC3(C)CC2CC(C)(C)C3)c1` (stereo not drawn), for which the “activity change, negative = cytotoxicity” value was -7.77%. Turning to `Cc1ccc(C(C)C)cc1OCCN1CCCC1`, the “activity change, negative = cytotoxicity” value is 2.61%. Regarding `CC1CCCCN1S(=O)(=O)c1ccc(F)c(C(=O)Nc2ccccc2C(F)(F)F)c1` (stereo not drawn), the “activity change, negative = cytotoxicity” value was -13.5%.

On to `C[C@@H]1CN([C@H](C)CO)S(=O)(=O)c2ccc(C#CC3CCCCC3)cc2O[C@H]1CN(C)C(=O)Cc1ccncc1`, for which the “activity change, negative = cytotoxicity” value is 0%. Turning to `CS(=O)(=O)/C(C#N)=C/c1cccn1S(=O)(=O)c1ccc([N+](=O)[O-])cc1`, the “activity change, negative = cytotoxicity” value was 14.5%.

With `CC1(C)Cc2cccc(OCC(N)=O)c2O1`, the “activity change, negative = cytotoxicity” value was 5.68%. `Cc1ccc2nc(NCCCNC(=O)c3cnccn3)c(C#N)cc2c1`: the “activity change, negative = cytotoxicity” value was 0.0278%. Still for that read-out and setting: for `CCn1c(SCC(=O)NCC2CCCO2)nc2ccccc21` (stereo not drawn) the value was 19.3%. Take `CCC(=O)N1c2ccccc2CC1C(=O)N1CCN(c2cccc(OC)c2)CC1` (stereo not drawn): the “activity change, negative = cytotoxicity” value is -2.51%. For `Cn1c(C(=O)NCCCN2CCN(c3cccc(Cl)c3)CC2)cc2c(=O)n(C)c3ccccc3c21`, the “activity change, negative = cytotoxicity” value is 15.4%. As for `CCOC(=O)C1(S(=O)(=O)c2ccc(Cl)cc2)CCN(Cc2ccccc2)CC1`, the Potency was 20.6 µM (active). For the molecule `CC[C@@H]1CC2=C(C(=O)OC(C)(C)O2)[C@@H](CC)O1`, the “activity change, negative = cytotoxicity” value is 2.71%. Take `O=C(CCCN1C(=O)C(c2ccccc2)Oc2cccnc21)Nc1ccccc1Br` (stereo not drawn): the “activity change, negative = cytotoxicity” value was -25.5%. `CC1(C)Cc2cccc(OCC(=O)N3CCN(c4ccc([N+](=O)[O-])cc4)CC3)c2O1`: the Potency is 2.59 µM (active). Consider `CC1(C(=O)NS(=O)(=O)Cc2cccc(Cl)c2)CCN1C(=O)Cc1ccccc1` (stereo not drawn), for which the “activity change, negative = cytotoxicity” value is 1.26%. With `COc1ccc(OC)c(C(=O)c2coc3ccc(OC)cc23)c1`, the “activity change, negative = cytotoxicity” value was -6.37%.

Consider `CCOc1ccc(CN(Cc2ccco2)S(=O)(=O)c2ccc(-n3cnnn3)c(OC)c2)cc1`, for which the “activity change, negative = cytotoxicity” value is 0%. Take `CCCc1c(C)nc2scc(-c3ccc(Cl)cc3)n2c1=O`: the “activity change, negative = cytotoxicity” value was -3.42%. As for `COc1cccc(NC(=O)CN(C)C(=O)Cc2ccc(Cl)cc2Cl)c1`, the “activity change, negative = cytotoxicity” value was -6.54%. Regarding `CC(NC(=O)CC1SC(N)=NC1=O)c1ccccc1` (stereo not drawn), the “activity change, negative = cytotoxicity” value is -19%. `O=C(CN1CCOCC1)N1CCCc2c1c(=O)oc1ccc(OCc3ccccc3)cc21`: the Potency was 18.4 µM (active).

Take `CCOc1ccc(C2C(C(=O)NC)=C(C)Nc3nc4ccccc4n32)cc1OC` (stereo not drawn): the “activity change, negative = cytotoxicity” value is -6.45%.

Regarding `COc1ccc(-c2nn(-c3ccccc3)cc2/C=N/Nc2ccccn2)cc1OC`, the Potency was 3.66 µM (active). For `COc1ccc2c(c1)CCCO[C@]21O[C@H](CCO)C[C@H](O)[C@H]1O`, the “activity change, negative = cytotoxicity” value was -6.9%. As to `CN1OC[C@@H]2CN(S(=O)(=O)c3cccc(C(F)(F)F)c3)[C@H](c3ccc(-c4cc5ccccc5o4)cc3)C[C@@H]21`, the “activity change, negative = cytotoxicity” value was -10.5%. For the molecule `CCCCN1C(=O)C(CC(=O)NCc2cccs2)CC(C(=O)N2CCOCC2)=C1C` (stereo not drawn), the “activity change, negative = cytotoxicity” value is 21.1%. For the molecule `CC1CCN(c2ccc([N+](=O)[O-])c(SCCO)c2)CC1`, the “activity change, negative = cytotoxicity” value is -1.25%. On to `CCCC(=O)N1CCC1(C)C(=O)NCc1ccc(SC)cc1` (stereo not drawn), for which the “activity change, negative = cytotoxicity” value is -29.3%. With `CC1CCN(c2ccc([N+](=O)[O-])cc2C(N)=O)CC1`, the “activity change, negative = cytotoxicity” value is -27.9%. Turning to `COCOCCn1cc(CN2CCS(=O)(=O)N(Cc3ccc(-c4cccc(N(C)C)c4)cc3)C(CC(C)C)C2=O)nn1` (stereo not drawn), the “activity change, negative = cytotoxicity” value is 11.8%. `CC(C)Oc1cccc(-c2cnc(N3CCC(C(N)=O)CC3)s2)c1`: the “activity change, negative = cytotoxicity” value is 0%.

Regarding `CCc1nc2c(OCC(=O)C(C)(C)C)cccn2c1N(C)C(=O)c1ccccc1F`, the “activity change, negative = cytotoxicity” value is -2.89%.

Regarding `CC1=C(C(=O)NC2CC(C)(C)Cc3c2cnn3-c2ccc(C)cc2)OCCO1` (stereo not drawn), the “activity change, negative = cytotoxicity” value was -14.9%. As to `CCN(CCCNC(=O)Cn1ncc2c3ccccc3n(C)c2c1=O)Cc1ccccc1`, the “activity change, negative = cytotoxicity” value is 10.1%. On to `COC(=O)CN(c1nc(C)c(Cl)c(OC)n1)S(=O)(=O)c1ccc(C)cc1`, for which the Potency was 13 µM (active).

For `CC(=O)Nc1cccc(-c2ccnc3c2CC(C)(C(=O)NCc2ccccc2)O3)c1` (stereo not drawn), the Potency was 16.4 µM (active). Take `CN(CC(=O)Nc1cccc(F)c1)CC(=O)Nc1cccc([N+](=O)[O-])c1`: the Potency is 11.6 µM (active). With `COC(=O)c1ccccc1N=NNc1ccc([N+](=O)[O-])cc1`, the “activity change, negative = cytotoxicity” value was 8.27%. As to `COc1ccc(C(=O)Nc2ccccc2C(=O)N2CCN(c3ccccc3)CC2)cc1`, the “activity change, negative = cytotoxicity” value is 2.33%.

For the molecule `CN(C)CCCN(C(=O)c1ccc(S(=O)(=O)N2CCCCCC2)cc1)c1nc2cc3c(cc2s1)OCCO3`, the “activity change, negative = cytotoxicity” value is -18.9%. Regarding `COc1cc(F)ccc1-c1cc(C(=O)NCC2CCCCC2)[nH]n1`, the “activity change, negative = cytotoxicity” value is 5.34%. As to `CCc1nn(CC(=O)Nc2cccc(C)c2C)c(=O)c2cc3sccc3n12`, the “activity change, negative = cytotoxicity” value was 2.25%.

Turning to `CC(C)Oc1ccc(CCc2n[nH]c(=S)n2Cc2ccccc2)cc1`, the Potency is 16.4 µM (active). In the case of `O=C(CSc1nccn1Cc1ccc(Cl)cc1)NCc1ccccc1`, the “activity change, negative = cytotoxicity” value is -3.81%. Consider `C=CCn1c(SCc2c(C)noc2C)nc2sc3c(c2c1=O)CCC(C)C3` (stereo not drawn), for which the Potency is 4.61 µM (active). Consider `CCn1cc(CN2CCC(C(=O)Nc3cccc(-c4cccc(Cl)c4)c3)CC2)cn1`, for which the “activity change, negative = cytotoxicity” value is 12%. For the molecule `COc1ccc([N+](=O)[O-])cc1NC(=O)CCc1ccccc1`, the “activity change, negative = cytotoxicity” value is -17.9%.

For `Cc1cc2nn(-c3ccc(Cl)cc3)nc2cc1NC(=O)C(C)C`, the “activity change, negative = cytotoxicity” value was 9.32%.
